Data published in PubChem BioAssay AID1159580 (chemical genetic matrix, 2015).
Several values for one entry are separate records, joined by “and”; a condition that tells them apart may be missing. Identical values can stand only once. Among all 5,500 compounds or so, about 2,000 (36%) were called active. Inconclusive results (about 18%) are left out. No stated cut-off is given here; in the data, active means normalized growth mostly below about 0.91 (no sharp cut-off); inconclusive means no clear call, values can overlap the other calls; inactive means mostly above about 0.92. The list shows a part of the results.

Assay: chemical genetic growth profiling, strain panel (AID 1159580);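 further: tested at 20 µM; growth read once vehicle control cultures reached saturation at 30 °C; 1 = growth at the plate median or of vehicle wells; lower values mean less growth of the strain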
Details: S. cerevisiae deletion strains, growth OD

Measured: normalized growth

Clc1ccc(COC(Cn2ccnc2)c2ccc(Cl)cc2Cl)c(Cl)c1 (configuration not stated)
active: locus YAL013W, strain DEP1, active compounds read low 0.0568 | locus YAL021C, strain ccr4, active compounds read low 0.0668 | locus YAL026C, strain drs2, active compounds read low 0.0674 | locus YAL030W, strain snc1, active compounds read low 0.0581 | locus YBL061C, strain skt5, active compounds read low 0.0608 | locus YBR009C, strain hhf1, active compounds read low 0.0655 | locus YBR021W, strain FUR4, active compounds read low 0.0874 | locus YBR023C, strain chs3, active compounds read low 0.0682 | locus YBR171W, strain sec66, active compounds read low 0.0803 | locus YBR229C, strain ROT2, active compounds read low 0.0268 | locus YBR231C, strain swc5, active compounds read low 0.0764 | locus YBR279W, strain paf1, active compounds read low 0.0803 | locus YCL011C, strain gbp2, active compounds read low 0.0572 | locus YCL016C, strain dcc1, active compounds read low 0.0647 | locus YCL029C, strain bik1, active compounds read low 0.0612 | locus YCL061C, strain MRC1, active compounds read low 0.065 | locus YCL069W, strain vba3, active compounds read low 0.0638 | locus YCR088W, strain abp1, active compounds read low 0.0654 | locus YDL005C, strain med2, active compounds read low 0.0803 | locus YDL035C, strain GPR1, active compounds read low 0.0505 | locus YDL040C, strain nat1, active compounds read low 0.0613 | locus YDL074C, strain BRE1, active compounds read low 0.0763 | locus YDL101C, strain DUN1, active compounds read low 0.0503 | locus YDL134C, strain PPH21, active compounds read low 0.0516 | locus YDL185W, strain tfp1, active compounds read low 0.0554 | locus YDL192W, strain arf1, active compounds read low 0.0597 | locus YDR001C, strain nth1, active compounds read low 0.0613 | locus YDR069C, strain doa4, active compounds read low 0.065 | locus YDR101C, strain arx1, active compounds read low 0.0587 | locus YDR137W, strain rgp1, active compounds read low 0.111 | locus YDR150W, strain NUM1, active compounds read low 0.0575 | locus YDR159W, strain sac3, active compounds read low 0.0885 | locus YDR162C, strain NBP2, active compounds read low 0.0451 | locus YDR195W, strain ref2 0.126 | locus YDR297W, strain sur2, active compounds read low 0.0574 | locus YDR318W, strain mcm21, active compounds read low 0.0643 | locus YDR334W, strain swr1, active compounds read low 0.0662 | locus YDR335W, strain msn5, active compounds read low 0.0617 | locus YDR388W, active compounds read low 0.056 | locus YDR392W, strain spt3, active compounds read low 0.101 | locus YDR502C, strain sam2, active compounds read low 0.0624 | locus YEL003W, strain gim4, active compounds read low 0.0564 | locus YEL037C, strain rad23, active compounds read low 0.0601 | locus YEL061C, strain CIN8 (second series), active compounds read low 0.0638 | locus YEL061C, strain CIN8, active compounds read low 0.0482 | locus YER015W, strain faa2, active compounds read low 0.0604 | locus YER016W, strain bim1, active compounds read low 0.0607 | locus YER110C, active compounds read low 0.0744 | locus YER111C, strain swi4, active compounds read low 0.0809 | locus YER155C, strain BEM2 (second series), active compounds read low 0.0947 | locus YER155C, strain BEM2, active compounds read low 0.0667 | locus YER167W, strain BCK2, active compounds read low 0.0577 | locus YFR010W, strain ubp6, active compounds read low 0.0709 | locus YGL078C, strain dbp3, active compounds read low 0.0696 | locus YGL086W, strain mad1, active compounds read low 0.0583 | locus YGL167C, strain pmr1, active compounds read low 0.0799 | locus YGL173C, strain kem1, active compounds read low 0.072 | locus YGL227W, strain vid30, active compounds read low 0.067 | locus YGL240W, strain doc1, active compounds read low 0.0883 | locus YGL248W, strain PDE1, active compounds read low 0.0461 | locus YGL253W, strain hxk2, active compounds read low 0.0558 | locus YGR078C, strain PAC10, active compounds read low 0.0558 | locus YGR135W, strain pre9, active compounds read low 0.0676 | locus YGR229C, strain SMI1, active compounds read low 0.0622 | locus YGR252W, strain gcn5, active compounds read low 0.155 | locus YHR013C, strain ard1, active compounds read low 0.106 | locus YHR027C, strain rpn1, active compounds read low 0.0625 | locus YHR030C, strain SLT2, active compounds read low 0.0509 and 0.102 | locus YHR079C, strain IRE1 (second series), active compounds read low 0.0623 | locus YHR079C, strain IRE1, active compounds read low 0.124 | locus YHR094C, strain hxt1, active compounds read low 0.0654 | locus YHR129C, strain ARP1, active compounds read low 0.0576 | locus YHR142W, strain chs7, active compounds read low 0.0767 | locus YHR200W, strain rpn10, active compounds read low 0.0606 | locus YIL066C, strain RNR3, active compounds read low 0.0442 | locus YIL073C, strain SPO22, active compounds read low 0.115 | locus YIL125W, strain kgd1, active compounds read low 0.0693 | locus YIR030C, strain dcg1, active compounds read low 0.0593 | locus YJL092W, strain hpr5, active compounds read low 0.061 | locus YJL095W, strain BCK1 (second series), active compounds read low 0.059 | locus YJL095W, strain BCK1, active compounds read low 0.0515 and 0.106 | locus YJL115W, strain asf1, active compounds read low 0.0748 | locus YJL129C, strain trk1, active compounds read low 0.0933 | locus YJL134W, strain LCB3, active compounds read low 0.0457 | locus YJL154C, strain vps35, active compounds read low 0.062 | locus YJL164C, strain tpk1, active compounds read low 0.0667 | locus YJL166W, strain qcr8, active compounds read low 0.0609 | locus YJL168C, strain set2, active compounds read low 0.0574 | locus YJL187C, strain SWE1 (second series), active compounds read low 0.0406 | locus YJL187C, strain SWE1, active compounds read low 0.0602 | locus YJR043C, strain POL32, active compounds read low 0.0602 | locus YJR066W, strain TOR1, active compounds read low 0.0025
